These results are taken from PubChem BioAssay (NCI).

The panel holds about 79,000 compounds, 15% with a hit somewhere; the sample as a whole holds those more often. A number with no mark means an inactive call. The source made the active and inactive calls. Rule as the data show it: active = growth inhibition above about 70%; inactive = the rest.

The assay can be described thus: NCI Yeast Anticancer Drug Screen. Data for the mlh1 strain (AID 171).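 Also: 0% = growth of vehicle-treated control cultures of the same strain.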 Particulars: S. cerevisiae mlh1 strain growth inhibition, active compounds read high. On the procedure:
Growth inhibition of yeast strains with defined genetic alterations is measured as a screen for potential anti-cancer activity. Selected strains with alterations in DNA damage repair or cell cycle control were exposed to compounds and growth inhibition was measured relative to vehicle treated controls. The strain used in this assay is mlh1

For `CCCCCCCCCCCCOC1C(COCCN2CCCC2)OC2OC(C)(C)OC21` (stereo not given), the growth inhibition is, setting by setting: (at 1.2 µM) 25%; (at 3.7 µM) 27%; (at 11.0 µM) 94% (active); (at 33.0 µM) 98% (active); (at 100.0 µM) 98% (active).
As for `O=[N+]([O-])C(=C(NCc1ccccc1)NCc1ccccc1)C(Cl)=C(Cl)Cl`, the growth inhibition runs as follows: (at 1.2 µM) 4%; (at 3.7 µM) 1%; (at 11.0 µM) 9%; (at 33.0 µM) 25%; (at 100.0 µM) 85% (active).
On to `CC[N+]1(C)CCC(O)(/C=C/c2ccc(Cl)c(Cl)c2)C(C(=O)/C=C/c2ccc(Cl)c(Cl)c2)C1` (stereo not given), for which the growth inhibition (at 1.2 µM) was 6%; the growth inhibition (at 3.7 µM) is 45%; the growth inhibition (at 11.0 µM) was 99% (active); the growth inhibition (at 33.0 µM) was 99% (active); the growth inhibition (at 100.0 µM) was 99% (active).
Take `CC[C@@]1(OC(=O)CN(C)C)C(=O)OCc2c1cc1n(c2=O)Cc2cc3ccccc3nc2-1`: the growth inhibition runs as follows: (at 1.2 µM) 0%; (at 3.7 µM) 2%; (at 11.0 µM) 42%; (at 33.0 µM) 90% (active); (at 100.0 µM) 96% (active).
Taken in the same sequence, the figures for `Cc1[nH]nc(C(F)(F)F)c1N=NN(C)C` were 4%, 48%, 52%, 99% (active) and 99% (active).
Taken in the same sequence, the figures for `BrC/C=C/C[P+](c1ccccc1)(c1ccccc1)c1ccccc1` were -5%, 1%, 83% (active), 98% (active) and 99% (active).
`CCCCCCCCCCCCCCCCCN`: the growth inhibition was -31% (at 1.2 µM); 0% (at 3.7 µM); 90% (active) (at 11.0 µM); 97% (active) (at 33.0 µM); 94% (active) (at 100.0 µM).
Taken in the same sequence, the figures for `S=c1[nH]nc(Cc2ccccc2)c(=S)[nH]1` were 14%, 34%, 77% (active), 96% (active) and 96% (active).
